# Data reported in PubChem BioAssay (NCATS).
# Results filed as inconclusive are left out. Where a call stands in place of a potency, no number is given. Activity calls are given as the source filed them. Unless noted, calls come from the whole dose curve.
# Key:
# [1] = qHTS for Inhibitors of the Functional Ribonucleoprotein Complex (vRNP) of Lassa (LASV) Arenavirus: LASV Primary Screen - GLuc reporter signal (AID 1347082; calls by dose curve; tested in HEK293 reporter line; note: nearly all actives have a fitted effect of over 60% in size; note: potency is the fitted concentration of half-maximal effect)
# [2] = qHTS for Inhibitors of the Functional Ribonucleoprotein Complex (vRNP) of Lassa (LASV) Arenavirus: Viability assay - alamar blue signal for LASV Primary Screen (AID 1347083; calls by dose curve; tested in HEK293 reporter line; note: nearly all actives have a fitted effect of over 80% in size; note: potency is the fitted concentration of half-maximal effect)
# [3] = target: Nucleoprotein (Lymphocytic choriomeningitis virus (strain Armstrong)) (UniProt P09992); experiment: qHTS for Inhibitors of the Functional Ribonucleoprotein Complex (vRNP) of Lymphocytic Choriomeningitis Arenaviruses (LCMV): LCMV Primary Screen - GLuc reporter signal (AID 1347086); note: nearly all actives have a fitted effect of over 70% in size; note: potency is the fitted concentration of half-maximal effect
# [4] = Primary qHTS to identify inhibitors of SARS-CoV-2 cell entry (AID 1645846); details: activity change, negative = inhibition: at 57.1 µM (top of the series) unless noted; note: nearly all actives have a fitted effect of over 45% in size; note: potency is the fitted concentration of half-maximal effect
# Summary of the method: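 Entry measured by luciferase signal 48 h after adding SARS-CoV-2-S pseudotyped MLV particles to HEK293-ACE2 cells preincubated 1 h with compounds. Normalisation: bald particles and spike particles.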
# [5] = Cytotoxicity counterscreen for inhibitors of SARS-CoV-2 cell entry (AID 1645845); note: nearly all actives have a fitted effect of over 50% in size
# Summary of the method: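 HEK293-ACE2 cells (Expi293F stably expressing human ACE2) seeded overnight, then compound for 1 h plus 48 h at 37C. Viability as ATP content by luminescence; normalized to wells with cells and media-only wells.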
# [6] = qHTS profiling of the MIPE4 collection as inhibitors of Plasmodium falciparum (3D7) proliferation (AID 743344; call rule not given here); details: P. falciparum 3D7 in erythrocytes, SYBR Green DNA fluorescence, 72 h; at 28.5 µM (top of the series) unless noted
# Summary of the method: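 Erythrocytes infected with P. falciparum (0.3% parasitemia, 2.5% hematocrit) incubated with compounds 72 h at 37 C, 5% CO2. Lysis with saponin/Triton buffer containing SYBR Green I, overnight at room temperature in the dark; DNA fluorescence (485/535 nm) normalised to 0.29 uM artemisinin and DMSO.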
# [7] = target: Alpha-galactosidase (Coffea arabica) (UniProt Q42656); experiment: Counterscreen for Glucocerebrosidase Inhibitors: qHTS Assay for Coffee Bean alpha-Galactosidase at pH 4.5 (AID 957; active = well fitted curve in the direction sought with a large enough effect; an effect the other way counts as inactive or inconclusive)
# Summary of the method: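 Coffee bean enzyme (2 nM) with 80 uM 4-methylumbelliferyl alpha-D-galactopyranoside in 50 mM citric acid, 0.005% Tween-20, pH 4.5, 20 min at room temperature; compounds 0.7 nM–77 uM. Stopped at pH 10, fluorescence 365/440 nm; AC50 from Hill fits.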
# [8] = target: Alpha-galactosidase (Coffea arabica) (UniProt Q42656); experiment: Counterscreen for Glucocerebrosidase Inhibitors: qHTS Assay for Coffee Bean alpha-Galactosidase at pH 5.9 (AID 998; active = well fitted curve in the direction sought with a large enough effect; an effect the other way counts as inactive or inconclusive)
# Summary of the method: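 Green coffee bean enzyme (2 nM) with 4-methylumbelliferyl alpha-D-galactopyranoside (80 uM) in 50 mM citric acid, 0.005% Tween-20, pH 5.9, 20 min at room temperature; compounds 0.7 nM–77 uM. Stopped at pH 10, fluorescence Ex365/Em440; Hill-fit AC50.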
# [9] = Validation screen for inhibitors of Lassa infection (AID 463096)
# [10] = Inducers of the Endoplasmic Reticulum Stress Response (ERSR) in human glioma: Validation (AID 504836; active = well fitted curve in the direction sought with a large enough effect; an effect the other way counts as inactive or inconclusive)
# Summary of the method: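 Stably transfected U87-MG glioma cells carrying a GRP78-based luciferase sensor; 16 h compound incubation. Luminescence end-point read 10 min after Bright-Glo addition at room temperature.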
# [11] = Confirmatory qHTS to identify inhibitors of SARS-CoV-2 cell entry (AID 1645844); note: potency is the fitted concentration of half-maximal effect; nearly all actives have a fitted effect of over 45% in size
# Summary of the method: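 HEK293-ACE2 cells were pretreated 1 h with compound, then infected with MLV-based pseudoparticles bearing C-terminally truncated Wuhan-Hu-1 spike for 48 h at 37C; luciferase luminescence normalized to spike PP and bald PP wells.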
# [12] = VSVG counterscreen qHTS to identify inhibitors of SARS-CoV-2 cell entry (AID 1645847); note: potency is the fitted concentration of half-maximal effect; nearly all actives have a fitted effect of over 65% in size
# Summary of the method: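 Luminescence read after 48 h infection at 37 C with VSV-G-pseudotyped MLV particles, following 1 h compound exposure of Expi293F cells stably expressing human ACE2; scaled between bald particle and VSV-G particle wells.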
# Nucleoprotein (Lymphocytic choriomeningitis virus (strain Armstrong)), sequence (P09992 whole entry, looked up): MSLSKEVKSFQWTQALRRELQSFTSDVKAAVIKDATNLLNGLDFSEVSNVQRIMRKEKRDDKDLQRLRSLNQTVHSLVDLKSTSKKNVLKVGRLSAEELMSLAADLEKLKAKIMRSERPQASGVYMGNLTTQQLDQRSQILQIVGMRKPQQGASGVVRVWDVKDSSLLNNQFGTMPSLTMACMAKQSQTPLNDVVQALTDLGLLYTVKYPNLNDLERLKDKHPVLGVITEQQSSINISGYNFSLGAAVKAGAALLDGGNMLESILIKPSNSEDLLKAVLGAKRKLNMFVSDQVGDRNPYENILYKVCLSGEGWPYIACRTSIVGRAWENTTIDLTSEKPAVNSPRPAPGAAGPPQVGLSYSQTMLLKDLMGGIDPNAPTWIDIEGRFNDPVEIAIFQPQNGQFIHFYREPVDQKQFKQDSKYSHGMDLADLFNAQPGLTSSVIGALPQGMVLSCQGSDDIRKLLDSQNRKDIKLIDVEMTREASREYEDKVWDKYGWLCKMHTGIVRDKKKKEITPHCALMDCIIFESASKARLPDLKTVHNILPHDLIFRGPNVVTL
# Alpha-galactosidase (Coffea arabica), sequence (Q42656 whole entry, looked up): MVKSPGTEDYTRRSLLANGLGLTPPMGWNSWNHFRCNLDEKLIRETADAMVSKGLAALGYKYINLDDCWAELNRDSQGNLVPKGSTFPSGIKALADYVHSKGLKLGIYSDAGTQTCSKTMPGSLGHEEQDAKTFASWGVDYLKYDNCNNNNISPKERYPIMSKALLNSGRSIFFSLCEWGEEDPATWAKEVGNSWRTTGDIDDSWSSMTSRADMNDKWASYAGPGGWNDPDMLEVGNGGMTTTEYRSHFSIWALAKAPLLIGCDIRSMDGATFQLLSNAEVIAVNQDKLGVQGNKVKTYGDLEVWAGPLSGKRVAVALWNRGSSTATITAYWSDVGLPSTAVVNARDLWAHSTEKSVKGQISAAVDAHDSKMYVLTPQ
structure (smiles),measurement,setting,value
Oc1ccc(-c2ccc(-c3cc(Nc4cccc(CNC5CC5)c4)n[nH]3)cc2)c(O)c1,Potency,[1],24.3 µM (active)
same,Potency,[2],3.06 µM (active)
same,Potency,[3],12.2 µM (active)
same,Potency,[4],10 µM (active)
CCNc1cc(NC2CCC(O)CC2)nc(Nc2ccc3c(ccn3Cc3ccccc3)c2)n1 (stereo not given),Potency,[1],inactive
same,Potency,[2],inactive
same,Potency,[5],inactive
CC(C)C(C)C=CC(C)C1CCC2C3=CC=C4CC(O)CCC4(C)C3CCC21C (stereo not given),"parasite growth, % of DMSO control",[6],96.2%
same,Potency,[1],27.3 µM (active)
same,Potency,[2],38.5 µM (active)
same,Potency,[3],7.69 µM (active)
same,Potency,[5],inactive
same,Potency,[4],inactive
COc1cc(C(=O)N2CCC(N3CCN(C)CC3)CC2)ccc1Nc1ncc2c(n1)N(C)c1ccccc1C(=O)N2C,Potency,[1],inactive
same,Potency,[2],17.2 µM (active)
same,Potency,[3],10.9 µM (active)
same,Potency,[4],31.6 µM (active)
CN1N=C(N)c2cn([C@@H]3O[C@H](COP(=O)(O)O)[C@@H](O)[C@@H]3O)c3ncnc1c23,Potency,[1],inactive
same,Potency,[2],34.3 µM (active)
same,Potency,[3],inactive
same,"activity change, negative = inhibition",[4],-94.7%
CC(C)C[C@H](CC(=O)O)C(=O)N[C@@H](Cc1c[nH]c2ccccc12)C(=O)N[C@@H](C)c1ccccc1,Potency,[1],inactive
same,Potency,[2],inactive
same,Potency,[3],inactive
same,Potency,[5],inactive
same,"activity change, negative = inhibition",[4],-6.02%
O=c1[nH]c2cc(Cl)c(Cl)cc2[nH]c1=O,outcome,[7],inactive
same,outcome,[8],inactive
same,Potency,[9],inactive
same,outcome,[10],inactive
same,Potency,[1],inactive
same,Potency,[2],inactive
same,Potency,[3],inactive
C[C@]1(c2nc3c(C(N)=O)cccc3[nH]2)CCCN1,Potency,[1],inactive
same,Potency,[2],2.73 µM (active)
same,Potency,[3],inactive
same,Potency,[5],inactive
same,"activity change, negative = inhibition",[4],-3.68%
CN(C)C(=O)/N=N/C(=O)N(C)C,Potency,[9],inactive
same,outcome,[10],inactive
same,Potency,[1],inactive
same,Potency,[2],inactive
same,Potency,[3],inactive
COc1cc(Nc2ncc(F)c(Nc3ccc4c(n3)N(COP(=O)(O)O)C(=O)C(C)(C)O4)n2)cc(OC)c1OC,Potency,[1],inactive
same,Potency,[2],2.43 µM (active)
same,Potency,[5],inactive
same,Potency,[4],inactive
CC(C)c1cc(-c2n[nH]c(=O)n2-c2ccc3c(ccn3C)c2)c(O)cc1O,Potency,[1],0.385 µM (active)
same,Potency,[2],0.243 µM (active)
same,Potency,[3],0.306 µM (active)
same,"activity change, negative = inhibition",[4],-96%
Cc1ccc2nc(NC(=O)CSc3nc4c(c(=O)n3-c3ccccc3)SCC4)sc2c1,Potency,[1],19.3 µM (active)
same,Potency,[2],17.2 µM (active)
same,Potency,[3],8.63 µM (active)
same,Potency,[5],inactive
same,"activity change, negative = inhibition",[4],-16.9%
COc1cc(F)c(F)c(Nc2ccc(I)cc2F)c1NS(=O)(=O)C1(C[C@H](O)CO)CC1,Potency,[1],inactive
same,Potency,[2],inactive
same,Potency,[3],inactive
same,Potency,[4],25.1 µM (active)
COC(=O)Nc1ccc(-c2nc(N3CCOCC3)c3cnn(C4CCN(Cc5cccnc5)CC4)c3n2)cc1,Potency,[1],0.109 µM (active)
same,Potency,[2],0.153 µM (active)
same,Potency,[11],5.41 µM (active)
same,Potency,[4],6.31 µM (active)
same,Potency,[12],9.61 µM (active)
